Compound activity as filed in PubChem BioAssay.
Rows were chosen to be rich in hits. Some 3.4% of all compounds tested hit in one or more screens of this group.
GPR151 ag = activators of human GPR151; PathHunter beta-arrestin GPR151 cells, luminescence; activation, % at 11.2 µM; actives 1% (n = 650,000); AID 1508602; in the data active means activation above about 4.9%;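 further: 0% = median of compound wells and 100% = cells with positive control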
MITF inh = human MITF inhibition, primary screen. O75030. AlphaScreen MITF homodimerization, bead proximity signal. inhibition, % at 2.6 µM. actives 0.91% (n = 650,000). AID 1259374; in the data active means inhibition above about 50%;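 further: 0% = vehicle wells with protein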
TEAD-YAP inh = TEAD-YAP interaction inhibition; inhibition, % at 9.12 µM; actives 1.4% (n = 640,000); HEK-TIYL cells, TEAD-Gal4/YAP UAS-luciferase luminescence; in the data active means inhibition above about 32%;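 further: 0% = median of test compound wells and 100% = reference inhibitor wells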
FBW7 act = activators of human E3 ligase FBW7; actives 0.13% (n = 650,000); Q969H0; AlphaScreen FBW7–phospho-cyclin E peptide binding, activator screen; normalized activity (activation), % at 26.1 µM; in the data active means normalized activity above about 1.9%;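 further: purified mutant Fbw7 with reduced substrate affinity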
Target sequence (Q969H0 whole entry, looked up): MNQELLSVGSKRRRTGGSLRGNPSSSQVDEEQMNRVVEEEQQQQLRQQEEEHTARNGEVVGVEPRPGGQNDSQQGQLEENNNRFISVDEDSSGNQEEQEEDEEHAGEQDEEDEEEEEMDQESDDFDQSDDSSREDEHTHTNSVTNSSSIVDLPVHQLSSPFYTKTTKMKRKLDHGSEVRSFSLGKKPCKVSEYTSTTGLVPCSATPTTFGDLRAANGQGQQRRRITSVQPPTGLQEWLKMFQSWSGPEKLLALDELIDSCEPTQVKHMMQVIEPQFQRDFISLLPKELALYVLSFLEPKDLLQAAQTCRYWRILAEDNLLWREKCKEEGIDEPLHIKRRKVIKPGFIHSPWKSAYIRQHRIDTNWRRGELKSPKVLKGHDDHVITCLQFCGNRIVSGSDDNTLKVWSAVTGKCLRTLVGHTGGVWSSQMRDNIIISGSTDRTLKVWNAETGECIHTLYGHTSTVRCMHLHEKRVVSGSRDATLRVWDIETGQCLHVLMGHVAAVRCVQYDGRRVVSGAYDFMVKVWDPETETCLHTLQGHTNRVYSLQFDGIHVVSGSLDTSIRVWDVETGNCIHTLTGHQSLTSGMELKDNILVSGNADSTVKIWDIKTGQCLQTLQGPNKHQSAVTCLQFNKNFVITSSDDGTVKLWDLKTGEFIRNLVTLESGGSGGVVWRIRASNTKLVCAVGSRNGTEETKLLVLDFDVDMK
MITF confirm = human MITF inhibition, confirmation; shares compounds with MITF inh; AlphaScreen MITF homodimerization, biotin/His-MITF beads; inhibition, % at 2.6 µM; actives 16% (n = 4,700); AID 1259372;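 active means inhibition above a cutoff derived from the DMSO control wells, cut at about 28% in these data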;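 further: 0% = MITF dimer wells with DMSO only; inhibitors lower the bead chemiluminescence by keeping MITF from dimerizing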
AlphaScreen intf2 = AlphaScreen optical interference, counter-screen; shares compounds with MITF inh; LysRS AlphaScreen counterscreen, signal interference, triplicate; inhibition, % at 2.6 µM; actives 7.6% (n = 4,700);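 active means inhibition above a cutoff derived from the DMSO control wells, cut at about 30% in these data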
An asterisk follows results filed as active; / = no result given.

SMILES	GPR151 ag	MITF inh	TEAD-YAP inh	FBW7 act	MITF confirm	AlphaScreen intf2
CCCS(=O)(=O)N1CCN(C(C)CC)CC1 (centres undefined)	2	52*	-3	0	-3	13
CCCCOC(=O)C1=C(C)NC2=C(C(=O)CCC2)C1c1cc(Br)c(O)c(OCC)c1 (centres undefined)	0	0	-4	0	/	/
CCNC(=S)N1CCN(c2ccccc2OC)CC1	1	-9	1	0	/	/
Clc1ccc2ccccc2n1	-1	-2	-4	0	/	/
O=S(=O)(c1ccc(C(F)(F)F)cc1)N1CCC(c2nc3ccccc3[nH]2)CC1	0	-5	4	1	/	/
N#CCCN(CC(=O)c1ccc(Br)cc1)Cc1ccco1	-1	63*	-5	0	0	9
CC(=O)c1cc2c(cc1NC(=O)/C=C/C(=O)O)OCO2	-1	10	-2	0	/	/
Clc1ccc(CN2CCN(Cc3cccnc3)CC2)cc1	1	84*	-5	0	9	12
O=S(=O)(c1ccc(Br)cc1)n1c(SCc2cccc(F)c2)nc2ccccc21	0	110*	-58	0	-11	-7
C/C(CC(=O)NCc1ccco1)=N\NC(=O)C(=O)Nc1ccc(C)c(Cl)c1	0	15	5	0	/	/
C=CCOc1ccccc1CNC1CCN(Cc2ccccc2)CC1	-1	53*	4	0	14	18
Cc1cc(C)nc(/N=C(\N)Nc2cc(Cl)ccc2C)n1	-2	7	5	0	/	/
CCOC(=O)C1=C(O)CSC1=NC(=O)c1ccc(OC)cc1	0	52*	-3	0	-17	-1
O=C(c1ccccn1)N1CCN(c2ccc(-c3ccccn3)nn2)CC1	-1	123*	-10	-1	112*	101*
C/C(=N\OCC(O)CN1CCOCC1)C1COc2ccccc2O1 (centres undefined)	0	51*	-5	0	-2	10
CCN(CC(=O)Nc1cccc2ccccc12)CC(=O)NC(C)C	-1	0	3	0	/	/
CC(C)(C)c1csc(CN2CCN(CC(=O)Nc3ccc4c(c3)OCO4)CC2)n1	-1	79*	9	-1	2	3
NC(=O)C1CCCN(Cc2ccccc2[N+](=O)[O-])C1 (centres undefined)	2	-10	2	0	/	/
CCN1CCCC1CNCc1csc(-c2ccc(Cl)cc2)n1 (centres undefined)	0	57*	-10	0	-2	5
CCN(CCN(C)C)Cc1cccc(OCc2ccccc2)c1	0	61*	6	0	-10	-4
CN1CCN(CCOc2ccc(Cl)c(Cl)c2)CC1	0	69*	-19	0	-6	2
O=C(CC(NCc1ccccn1)C(=O)O)Nc1ccc(F)cc1 (centres undefined)	2	108*	-15	0	102*	100*
COc1ccc(CCNc2nc(N3CCC(N4CCOCC4)CC3)nc3c2ncn3C2CCCCC2)cc1	-1	1	0	0	/	/
COc1cc2c(cc1CN1CCN(C(=O)c3cc(OC)c(OC)c(OC)c3)CC1)OCO2	0	53*	5	0	12	9
COc1ccc(OC)c(CN2CCN(C(=O)c3ccccc3)CC2)c1	-1	40	-11	0	/	/
SMILES	GPR151 ag	MITF inh	TEAD-YAP inh	FBW7 act	MITF confirm	AlphaScreen intf2
O=[N+]([O-])c1ccc(S(=O)(=O)N2CCN(C3CCCC3)CC2)cc1	0	53*	3	0	-6	-4
COc1cc(CN2CCN(C/C=C/c3ccccc3)CC2)cc(OC)c1OC	-1	67*	-5	0	2	13
CC(=O)NC(=S)NNC(=O)c1ccccc1O	0	76*	30	-2	39*	100*
CC(C)(C)OC(=O)NC1CCN(c2ncnc3nc[nH]c23)CC1	1	-4	0	0	/	/
c1ccc(CN2CCN(C3CCCCCC3)CC2)cc1	-1	70*	2	0	7	17
O=C(NCC1CCCO1)c1ccc2c(=O)n(Cc3cccc(Br)c3)c(=S)[nH]c2c1 (centres undefined)	1	58*	-2	0	1	-1
O=C(Cc1ccc2c(c1)OCCO2)OCc1csc(-c2ccccc2)n1	1	4	-7	0	/	/
CCOc1ccccc1N(C)C(=O)Cc1c(C(=O)O)[nH]c2ccccc12	1	-4	9	0	/	/
COc1ccc(OC)c(CN2CCN(C(=O)c3ccncc3)CC2)c1	-1	74*	0	0	-11	1
CN1CCN(CCCCOc2ccc(C(=O)c3ccccc3)cc2)CC1	-1	75*	2	0	-1	8
O=C(Nc1cccc2ccccc12)c1ccc(N2C(=O)C3C4C=CC(C4)C3C2=O)cc1 (centres undefined)	0	3	5	0	/	/
CC1CC(C)CN(C(=O)c2cccc3c2-c2ccccc2C3=O)C1 (centres undefined)	-1	66*	-9	0	5	-4
Cc1ccccc1CN1CCc2nnc(C(C)NC(=O)C3CCOCC3)n2CC1 (centres undefined)	-1	-14	-5	0	/	/
